Source: the supplement of paper PMC10338343
± gives the standard deviation.

test system: MILI (PIWIL2) piRISC loaded with L1MC piRNA (26 nt); experiment: pre-steady-state target cleavage rate (min^-1); guide: L1MC piRNA 5'p-UAACUAAAUACUAUGCAAGCUGUAGG; MIWI and MILI are mouse PIWI proteins and EfPiwi is from a freshwater sponge; tags in brackets are library labels; higher = faster piRNA-guided slicing of the target; details: auxiliary factor: 500 nM mouse GTSF1
Experimental: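 Cleave-'n-Seq: a library of target RNAs (target site embedded in constant flanks, ACAGCATTCCGCGTTAGTGATATCCG... 5' flank; DNA-blocked outside the site) at 0.1 nM was incubated with 1 nM active mouse MILI or MIWI piRISC (synthetic 5'-monophosphorylated piRNA guide) with or without 500 nM mouse GTSF1 at 33 °C for 1 min to 16 h. Uncleaved targets were sequenced and normalised to non-target controls, and the pooled three trials were fitted to a burst-and-steady-state model to give the pre-steady-state cleavage rate (min^-1; k3 is constrained to at most 1e-4). Sequence is the target site only; target names encode pairing extent (gX:gY) and contiguous / 1-mismatch / 2-mismatch / bulge geometry. Fits with R² ≤ 0 are excluded.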

Q: Which “pre-steady-state target cleavage rate” value does the source give for UCCUGGAUCAGCUUGCAAAGUUUUUAGUUA here?
A: 0.00906 ± 0.0052

Q: With UCCUGGAUGUGACUUGCAUAGUAUUUAGUUA as the sequence, how does the “pre-steady-state target cleavage rate” value read?
A: 0.114 ± 0.019

Q: How did the “pre-steady-state target cleavage rate” value turn out when UCCUCCUACAGCUUGCAUUCUAUUUUCAAA was run?
A: 0.0147 ± 0.0054

Q: How did the “pre-steady-state target cleavage rate” value turn out when “UCCUGGAUGUCGAACCAUAGUAUUUAGUUU [g2:g15:cont:t1U]” was run?
A: 0.00385 ± 0.0021

Q: With UCCUGGAAGUCCUUGCAUAGUAUUUAGUUA as the sequence, how does the “pre-steady-state target cleavage rate” value read?
A: 0.159 ± 0.018

Q: UCCUGGUACAGCUUGCAUAGUUUUAGUUA was tested. Which “pre-steady-state target cleavage rate” value did it give?
A: 0.00982 ± 0.0052

Q: Which “pre-steady-state target cleavage rate” value does the source give for UCCUGGAUGUCGUUGCAUCGUAUUUAGUUA here?
A: 0.0281 ± 0.0074

Q: How did the “pre-steady-state target cleavage rate” value turn out when UCCUGGUACAGCAUGCAUAGUAUUUACUUA was run?
A: 0.0914 ± 0.025

Q: Which “pre-steady-state target cleavage rate” value does the source give for UCCUGGAUCAGCUUGCAAAGUAAUUAGUUA here?
A: 0.0974 ± 0.011

Q: How did the “pre-steady-state target cleavage rate” value turn out when UCCUGCAACAGCUUGCAUAGUAUUUAGUUA was run?
A: 0.398 ± 0.028

Q: UCCUGGUACACCUUGCAUAGUAUUUAGUAA was tested. Which “pre-steady-state target cleavage rate” value did it give?
A: 0.182 ± 0.043

Q: How did the “pre-steady-state target cleavage rate” value turn out when UCCUGGAUCAGCUUGCAUAGUUUUUAGUAA was run?
A: 0.0337 ± 0.0089

Q: UCCUGGAUGUCCUUGCAUAGUAUUUAUGUUA was tested. Which “pre-steady-state target cleavage rate” value did it give?
A: 0.0185 ± 0.0059

Q: Which “pre-steady-state target cleavage rate” value does the source give for UCCUCCUACAGCAUGCAUUGUAUUUAGUUA here?
A: 0.217 ± 0.015

Q: With UCCUGGAAGAGCUUGCAUACUAUUUAGUUA as the sequence, how does the “pre-steady-state target cleavage rate” value read?
A: 0.0778 ± 0.014

Q: UCCUGGAUCAGGUUGCAUAGUAUUUUCAAA was tested. Which “pre-steady-state target cleavage rate” value did it give?
A: 0.07 ± 0.023

Q: UCCUCGUACAGCUAGCAUAGUAUUUAGUUA was tested. Which “pre-steady-state target cleavage rate” value did it give?
A: 0.281 ± 0.012

Q: How did the “pre-steady-state target cleavage rate” value turn out when UCCUCCUACAGCUUGCUUUGUAUUUAGUUA was run?
A: 0.18 ± 0.017

Q: How did the “pre-steady-state target cleavage rate” value turn out when UCCUGGUAGAGCUUGCAUAGUAUUAAGUUA was run?
A: 0.207 ± 0.034

Q: UCCUGGAUCAGCUUGCAUAGUAUUUAGUAA was tested. Which “pre-steady-state target cleavage rate” value did it give?
A: 0.24 ± 0.016

Q: UCCUGGAACUCGUUGCAUAGUAUUUACAAA was tested. Which “pre-steady-state target cleavage rate” value did it give?
A: 0.0537 ± 0.013

Q: For UCCUGCUACAGCUUGCUAUGUAUUUAGUAA, which “pre-steady-state target cleavage rate” value is on record?
A: 0.0455 ± 0.019

Q: With UCCUGGAACAGCUUGGUUAGUAUUUAGUAA as the sequence, how does the “pre-steady-state target cleavage rate” value read?
A: 0.188 ± 0.035

same assay, conditions: auxiliary factor: none (no GTSF1)

Q: Which “pre-steady-state target cleavage rate” value does the source give for UCCUGGAUCAGCUUGCAAAGUUUUUAGUUA here?
A: 0.0042 ± 0.0022

Q: For UCCUGGAUGUGACUUGCAUAGUAUUUAGUUA, which “pre-steady-state target cleavage rate” value is on record?
A: 0.00737 ± 0.0028

Q: Which “pre-steady-state target cleavage rate” value does the source give for UCCUGGAAGUCCUUGCAUAGUAUUUAGUUA here?
A: 0.00649 ± 0.0018

Q: UCCUGGAUGUCGUUGCAUCGUAUUUAGUUA was tested. Which “pre-steady-state target cleavage rate” value did it give?
A: 0.00872 ± 0.0025

Q: With UCCUGGUACAGCAUGCAUAGUAUUUACUUA as the sequence, how does the “pre-steady-state target cleavage rate” value read?
A: 0.00419 ± 0.0038

Q: For UCCUGGAUCAGCUUGCAAAGUAAUUAGUUA, which “pre-steady-state target cleavage rate” value is on record?
A: 0.00502 ± 0.0023

Q: How did the “pre-steady-state target cleavage rate” value turn out when UCCUGCAACAGCUUGCAUAGUAUUUAGUUA was run?
A: 0.0107 ± 0.0034

Q: Which “pre-steady-state target cleavage rate” value does the source give for UCCUGGAUGUCGAACCAAGUAUUUAGUUA here?
A: < 0.0001

Q: How did the “pre-steady-state target cleavage rate” value turn out when UCCUGGUACACCUUGCAUAGUAUUUAGUAA was run?
A: 0.00413 ± 0.0031

Q: UCCUCCUACAGCAUGCAUUGUAUUUAGUUA was tested. Which “pre-steady-state target cleavage rate” value did it give?
A: 0.0102 ± 0.0027

Q: How did the “pre-steady-state target cleavage rate” value turn out when UCCUGGAAGAGCUUGCAUACUAUUUAGUUA was run?
A: 0.00312 ± 0.0024

Q: How did the “pre-steady-state target cleavage rate” value turn out when UCCUCGUACAGCUAGCAUAGUAUUUAGUUA was run?
A: 0.00766 ± 0.0022

Q: With UCCUCCUACAGCUUGCUUUGUAUUUAGUUA as the sequence, how does the “pre-steady-state target cleavage rate” value read?
A: 0.00401 ± 0.0023

Q: Which “pre-steady-state target cleavage rate” value does the source give for UCCUGGUAGAGCUUGCAUAGUAUUAAGUUA here?
A: 0.00672 ± 0.0026

Q: UCCUGGAUCAGCUUGCAUAGUAUUUAGUAA was tested. Which “pre-steady-state target cleavage rate” value did it give?
A: 0.00751 ± 0.0025

Q: For UCCUGGAACAGCUUGGUUAGUAUUUAGUAA, which “pre-steady-state target cleavage rate” value is on record?
A: 0.00709 ± 0.0024
